Compound activity from PubChem BioAssay.
Compounds with a hit are over-represented: about 1.1% of the library has one in this group of screens.
AmpC detergent = blocks E. coli AmpC beta-lactamase in detergent assay. Potency, µM (highest dose often 114 µM), inactives show at the highest dose activity change, negative = inhibition, most hits filed as inhibitors. AmpC hydrolysis of nitrocefin, absorbance 480 nm, 0.01% Triton. hit rate 0.041% among 370,000. P00811;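 also: 0% = no-compound wells and -100% = no-enzyme wells; nearly all actives have a fitted effect of over 25% in size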
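AmpC (5.3 nM in the dispensed reagent) in 20 mM phosphate pH 7.0 with 0.01% (detergent screen) or 0.0001% Triton X-100 was preincubated with compounds for 15 min at room temperature. Nitrocefin was then added from an 800 uM solution, and hydrolysis was followed at 480 nm.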
SARS PLP yeast = blocks SARS-CoV papain-like protease in a yeast assay; S. cerevisiae expressing SARS-CoV PLpro, growth rescue; Potency, µM (doses to about 32.9 µM), inactives show at the top dose activity, positive = growth rescue, usual class: activators; hit rate 0.19% among 330,000; AID 485353; calls by dose curve; also: 0% is about no effect; nearly all actives have a fitted effect of over 55% in size
AmpC no deterg = blocks E. coli AmpC beta-lactamase in detergent-free assay; AmpC nitrocefin hydrolysis, absorbance 480 nm, 0.0001% Triton; AID 485341; Potency, µM (titrated, usually from 57.1 µM), without a hit: at the highest dose activity change, negative = inhibition, usual class: inhibitors; hit rate 0.52% among 330,000;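 also: plate controls were no compound for no effect and no enzyme for full effect; nearly all actives have a fitted effect of over 20% in size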
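20 mM phosphate pH 7.0 + 0.01% (detergent screen) or 0.0001% Triton X-100; 5.3 nM AmpC reagent; cpd preinc 15 min RT; nitrocefin (800 uM stock) to start; A480 q20 s × 4 min; Activity was normalised to no-enzyme and no-compound control wells.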
Giardia FBPA inh-1 = blocks Giardia fructose-bisphosphate aldolase activity. Potency, µM (doses to about 59.6 µM), for inactives: at the highest dose activity, negative = inhibition, most hits filed as inhibitors. hit rate 0.71% among 290,000. purified Giardia FBPA. A8B2U2. AID 2451; also: % is scaled to controls: 0 for no effect and ±100 for the full control effect; nearly all actives have a fitted effect of over 55% in size
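40 nM FBPA preincubated 10 min at RT with compound (up to 57.5 uM final), then substrate plus GAPDH/TPI/NAD/arsenate coupling and diaphorase/resazurin added. Fluorescence read after 20 min at RT, 525/598 nm.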
Giardia growth = blocks growth of Giardia lamblia trophozoites; Potency, µM (top dose mostly 57.5 µM), for the others: at the highest dose activity change, negative = inhibition, hits mostly inhibitors; hit rate 5% among 1,500; AID 2785; shares compounds with Giardia FBPA inh-1; Giardia lamblia trophozoite growth inhibition;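 also: trophozoites exposed to compound for 48 h at 37 °C; % is scaled to controls: 0 for no effect and ±100 for the full control effect; nearly all actives have a fitted effect of over 70% in size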
Mammal cell tox = mammalian cytotoxicity of Giardia aldolase inhibitor hits; shares compounds with Giardia FBPA inh-1; mammalian cell viability counter-screen, qHTS; Potency, µM (doses to about 57.5 µM), without a hit: at the top dose viability change, negative = toxicity, actives largely listed as inhibitors; hit rate 4% among 1,500;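 also: Chinese hamster ovary cells used as mammalian cytotoxicity surrogate; viability measured as cellular ATP by luminescence; compound exposure lasted 48 h before reading; % is scaled to controls: 0 for no effect and ±100 for the full control effect; nearly all actives have a fitted effect of over 60% in size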
Giardia FBPA inh-2 = confirmation of Giardia fructose-bisphosphate aldolase inhibitors; shares compounds with Giardia FBPA inh-1; purified Giardia aldolase enzyme activity, qHTS; Potency, µM (highest dose often 57.5 µM), without a hit: at the highest dose activity change, negative = inhibition, actives largely listed as inhibitors; hit rate 5% among 1,500; AID 2787; also: % is scaled to controls: 0 for no effect and ±100 for the full control effect; nearly all actives have a fitted effect of over 45% in size
Rabbit FBPA inh = blocks rabbit muscle aldolase in Giardia aldolase selectivity test; shares compounds with Giardia FBPA inh-1; Rabbit muscle FBPA enzyme inhibition, selectivity counter-screen; Potency, µM (top dose mostly 57.5 µM), inactives show at the highest dose activity, negative = inhibition, hits mostly inhibitors; hit rate 4% among 1,500; also: % is scaled to controls: 0 for no effect and ±100 for the full control effect; nearly all actives have a fitted effect of over 60% in size
Target sequence (P00883 whole entry, looked up): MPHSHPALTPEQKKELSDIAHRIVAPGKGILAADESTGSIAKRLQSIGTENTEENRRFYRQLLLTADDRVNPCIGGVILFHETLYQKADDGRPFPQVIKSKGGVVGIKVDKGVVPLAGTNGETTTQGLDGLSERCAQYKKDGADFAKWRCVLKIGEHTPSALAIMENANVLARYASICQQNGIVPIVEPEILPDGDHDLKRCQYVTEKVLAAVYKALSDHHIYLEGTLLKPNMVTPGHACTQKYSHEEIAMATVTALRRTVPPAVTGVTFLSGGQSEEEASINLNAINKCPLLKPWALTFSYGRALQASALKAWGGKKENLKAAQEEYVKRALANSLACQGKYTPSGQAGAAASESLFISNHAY
GAPDH counter = counter-screen for Giardia aldolase inhibitors: GAPDH coupling enzyme | Potency, µM (titrated, usually from 57.5 µM), without a hit: at the highest dose activity change, negative = inhibition, hits mostly inhibitors | AID 2795 | shares compounds with Giardia FBPA inh-1 | hit rate 6% among 1,500 | GAPDH coupling enzyme counterscreen, biochemical, qHTS; also: % is scaled to controls: 0 for no effect and ±100 for the full control effect; nearly all actives have a fitted effect of over 55% in size
An asterisk follows results filed as active; ? = inconclusive; . = not tested or not shown; [ ] = remark or other dose. Unless noted, calls follow the shape of the dose curve; as a rule, active = well fitted curve in the direction sought with a large enough effect; inconclusive = small, poorly fitted or top-dose-only effect, or another doubt; inactive = no such curve, though single readings can be large; an effect the other way counts as inactive or inconclusive. Potency is read from the fitted curve at half-maximal effect.

SMILES	AmpC detergent	SARS PLP yeast	AmpC no deterg	Giardia FBPA inh-1	Giardia growth	Mammal cell tox	Giardia FBPA inh-2	Rabbit FBPA inh	GAPDH counter
Cc1[nH]n(-c2ccccc2)c(=S)c1C=Nc1ccc([N+](=O)[O-])cc1	-6.3%	-9.8%	-16.2%	4.46µM*	-1.5%[38.3 µM]	-7.5%	-22.7%	35.5µM*	?
COc1ccc(-c2nnc3n2N=C(c2ccccc2OC)CS3)cc1	.	.	.	0.2%	.	.	.	.	.
CC1(C)CCc2c([nH]c3ccccc3c2=O)O1	1.5%	-0.4%	3.0%	-3.5%	.	.	.	.	.
O=C(Cc1ccccc1)OCn1nnc2ccccc2c1=O	-7.4%	-10.5%	-16.8%	5.6%	.	.	.	.	.
Cc1nc(NC(=O)CN2CCN(c3ccccc3F)CC2)sc1C(=O)N(C)C	-2.8%	0.9%	6.5%	3.16µM*	0.3%[10.4 µM]	-1.1%	3.9%	4.7%	-13.2%
CC(C)OC(=O)CC1C(=O)NCCN1C(=S)NC(=O)CCc1ccccc1 (configuration not stated)	7.3%	-1.1%	-20.4%	-8.7%	.	.	.	.	.
O=C(NC(=S)Nc1ccc(CN2CCOCC2)cc1)c1cccc(F)c1	-8.0%	-6.4%	20.6%	11.2µM*	-10.7%	6.6%	-4.4%	8.5%	6.6%
Cn1c(=O)c2ncn(CC(=O)O)c2n(C)c1=O	5.3%	-1.1%	-26.2%	1.8%	.	.	.	.	.
CCOC(=O)C1CCN(Cc2ccccn2)CC1	-13.9%	-4.0%	-3.3%	17.8µM*	?	-2.3%	-0.3%	11.0%	5.1%
CCOC(=O)c1sc2nc(CSc3ccccc3)nc(N3CCCN(C)CC3)c2c1C	-5.6%	0.7%	204.2%	19.9µM*	-17.7%	-17.0%	4.1%	-1.2%	5.9%
C/C(CCC(C)C)=N\NC(=S)NCc1ccccc1	-13.1%	0.7%	-24.4%	15.8µM*	22.9%	16.3%	8.4%	9.5%	7.0%
Cc1cc(C)cc(NC(=O)Cn2c(=O)n(C(C)C)c(=O)c3oc4ccccc4c32)c1	-4.0%	.	.	.	.	.	.	.	.
CCn1ccc2cc(S(=O)(=O)N3CCCN(C(=O)NCC(=O)OC)CC3)ccc21	5.5%	.	.	.	.	.	.	.	.
Cc1[nH]n(-c2ccccc2)c(=O)c1C=Nc1ccc(S(=O)(=O)N=C(N)N)cc1	1.6%	1.3%	-15.0%	-5.2%	.	.	.	.	.
O=c1[nH]c(=S)c2ncn(-c3ccccc3)c2[nH]1	4.8%	-0.4%	-11.6%	9.98µM*	10.4%	7.0%	2.7%	3.3%	7.4%
O=C(NC1CCCCCC1)c1ccc[nH]c1=S	-11.8%	-33.6%	-16.3%	15.8µM*	?	4.2%	8.8%	2.4%	17.7%
CCOC(=O)CSc1nnc([C@H](Cc2ccccc2)NC(=O)OC(C)(C)C)o1	-7.1%	-1.3%	24.8%	-0.5%	.	.	.	.	.
COc1ccc(/C=N/NC2=NS(=O)(=O)c3ccccc32)cc1OC(C)=O	-0.8%	-2.6%	-10.9%	3.55µM*	12.0%[38.3 µM]	-3.6%	?	6.6%	2.6%
C[C@H](NC(=O)[C@H]1N2C(=O)c3ccccc3C2SC1(C)C)C(=O)N1CCCCC1 (some centres not stated)	-0.5%	7.5%	19.7%	20µM*	16.1%	5.9%	-14.1%	-10.9%	?
N#Cc1ccc(NCCNCC(=O)N2N=CCC2C#N)nc1 (configuration not stated)	.	.	.	-18.3%	.	.	.	.	.
CC(=O)c1ccc(N2CCN(c3ncnc4c3cnn4-c3cc(Cl)ccc3C)CC2)cc1	-4.2%	.	.	.	.	.	.	.	.
COc1nnc(-c2ccc(N3CCCCC3)c(NC(=O)c3ccccc3Cl)c2)c2ccccc12	24.2%	.	.	.	.	.	.	.	.
